TcdB GH inh – inhibitors of Clostridioides difficile toxin B glycohydrolase; TcdB glycohydrolase enzymatic assay, plate reader; P18177; inhibition, % at 9.99 µM; 0.24% of 350,000 active; in the data active means inhibition above about 10%
BioA inh-1 – blocks M. tuberculosis BioA enzyme activity. purified M. tuberculosis BioA enzyme, plate reader. inhibition, % at 9.99 µM. 0.096% of 360,000 active. AID 602481; in the data active means inhibition above about 40%
Yp Topo-I inh – Y. pestis Topo-I inhibition via cleavage products; Y. pestis Topo-I cleavage product accumulation, plate reader; activity, % at 10 µM; 0.064% of 360,000 active; in the data active means activity above about 50%, passing the limit was not always enough
PrP 5UTR inh – suppresses PrP 5' UTR mRNA reporter expression | inhibition, % (no concentration beside the values) | cell-based PrP 5' UTR mRNA reporter, plate reader | 0.35% of 340,000 active; in the data active means inhibition above about 52%; further: 0 = median of the neutral control wells
BioA inh-2 – blocks M. tuberculosis BioA aminotransferase | shares compounds with BioA inh-1 | purified BioA enzyme, plate reader, dose response | max activity, % | 310 tested, under 10 active;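 further: top concentration of the dilution series was 10 µM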
Target sequence (P9WQ81 whole entry, looked up): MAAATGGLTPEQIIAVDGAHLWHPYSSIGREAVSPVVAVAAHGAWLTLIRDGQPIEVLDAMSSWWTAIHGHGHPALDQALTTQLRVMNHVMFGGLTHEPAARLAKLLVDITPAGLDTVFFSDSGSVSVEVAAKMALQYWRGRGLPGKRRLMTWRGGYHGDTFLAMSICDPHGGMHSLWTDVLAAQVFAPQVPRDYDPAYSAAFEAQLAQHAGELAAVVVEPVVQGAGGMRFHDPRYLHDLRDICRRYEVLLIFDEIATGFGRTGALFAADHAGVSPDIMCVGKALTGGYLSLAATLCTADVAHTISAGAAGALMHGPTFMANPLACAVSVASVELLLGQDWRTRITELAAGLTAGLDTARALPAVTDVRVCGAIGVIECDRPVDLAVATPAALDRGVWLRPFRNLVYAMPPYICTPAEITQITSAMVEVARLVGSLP
HepG2 tox 2 – cytotoxicity in HepG2 cells; shares compounds with BioA inh-1; plate reader; max activity, %; 310 tested, under 10 active; AID 651898
3T3 cytotox 5 – kills NIH3T3 cells; 310 tested, under 10 active; NIH3T3 cytotoxicity, plate reader; shares compounds with BioA inh-1; activity change, negative = cytotoxicity, % at 26 µM
* hit, by the source's call; i = inactive; · = no result given; [ ] = another dose, or the depositor's remark. Sampled rows, rich in hits. Any-hit rate of the full collection: about 0.53%. Unless noted, how the calls were made is not given here.

SMILES	TcdB GH inh	BioA inh-1	Yp Topo-I inh	PrP 5UTR inh	BioA inh-2	HepG2 tox 2	3T3 cytotox 5
COc1ccc(NC(=O)N(C)C[C@@H]2Oc3cc(C#CCN(C)C)ccc3S(=O)(=O)N([C@@H](C)CO)C[C@H]2C)cc1	0.9	2.2	·	·	·	·	·
COCCN=C1NN=C(c2cc(C)n(CC3CCCO3)c2C)CS1 (configuration not stated)	-1.8	·	14.0	14.8	·	·	·
COC(=O)c1[nH]c2c(c1C)C(=O)CC(c1ccc(OC)c(OC)c1)C2 (configuration not stated)	0.8	6.4	-1.4	5.5	·	·	·
O=C(Nc1ccc(F)c(F)c1)C1CCN(S(=O)(=O)c2cccs2)CC1	-0.3	58.2*	-0.8	-11.8	-9.2	14.0	-5.1
O=C(C[C@@H]1C[C@@H]2c3cc(NC(=O)C4CCC4)ccc3O[C@@H]2[C@H](CO)O1)NCc1ccccc1	1.1	-0.2	·	·	·	·	·
CN1c2ccc(-c3cccc(C#N)c3)cc2[C@H]2[C@H](CCN2C(=O)CC2CC2)[C@H]1CO	·	64.7*	·	·	17.3	i	3.4[23.5 µM]
CCN(CC)CCNC(=O)c1cn(CC)c2ccc(S(=O)(=O)N3CCc4ccccc4C3)cc2c1=O	2.2	58.5*	7.3	-7.2	-6.2	-7.6	0.1
O=C1COc2ccc(C(=O)COC(=O)Cc3ccccc3F)cc2N1	1.1	·	-7.7	-14.1	·	·	·
Cc1cccc(-n2c(SCC(=O)N(C)C3CCS(=O)(=O)C3)nc3ccccc3c2=O)c1C (configuration not stated)	0.8	47.2*	10.3	-26.2	2.6	17.3	4.2
COc1cc2c3cc1Oc1cc(ccc1O)C[C@@H]1c4c(cc(OC)c(O)c4Oc4cccc(c4)C[C@@H]3N(C)CC2)CC[N+]1(C)C	-6.7	51.2*	0.5	3.1	-7.4	15.5	2.0
CC(=O)c1ccc(N2CCN(C(=O)c3ccco3)CC2)c(F)c1	·	21.0	-0.4	-49.7	·	·	·
C[C@H](CO)N1C[C@H](C)[C@H](CN(C)Cc2ccccc2F)Oc2ncc(C#CCN(C)C)cc2C1=O	-1.4	-0.1	·	·	·	·	·
O=C(CCn1cnc2ccccc21)N/N=C/c1ccccc1O	-8.6	3.2	-5.6	-32.3	·	·	·
COc1cccc(NC(=O)CCC2CCN(C(=O)c3ccc(C(C)=O)s3)CC2)c1	0.8	71.8*	19.2	-13.5	2.4	-13.3	-0.2
O=C(C[C@H]1C[C@H]2c3cc(NC(=O)Cc4ccncc4)ccc3O[C@H]2[C@@H](CO)O1)NCc1cc(F)ccc1F	-0.5	-1.3	·	·	·	·	·
N#C[C@H]1[C@@H](c2ccccc2)[C@@H](CO)N1C(=O)Nc1cccc(F)c1	-0.5	76.6*	·	·	16.7	i	7.9
C[C@@H]1CCCCO[C@@H](CN(C)C(=O)CCCN(C)C)[C@@H](C)CN([C@H](C)CO)C(=O)c2cc(NC(=O)c3ccccc3)ccc2O1	·	-1.3	·	·	·	·	·
COc1cccc(NC(=O)CCC2CCN(C(=O)c3sccc3C)CC2)c1	1.4	4.1	15.6	-11.5	·	·	·
CC(=O)c1ccc(N2CCN(C(=O)c3ccc(Br)cc3)CC2)c(F)c1	·	92.8*	23.2	-22.3	-5.5	-10.7	2.1
CC(=O)N1CC[C@@H]2[C@@H](CO)N(C)c3ccc(-c4ccccc4)cc3[C@@H]21	17.4*	42.5*	·	·	17.6	i	9.9
O=C(c1cccnc1)N1CCCCN2[C@H](C1)[C@H](c1ccc(C#Cc3ccccn3)cc1)[C@@H]2CO	-0.3	-1.0	·	·	·	·	·
CN1C(=O)c2cc(NC(=O)c3ccccc3Cl)ccc2OC[C@H]2O[C@@H](CC(=O)O)CC[C@H]21	1.3	-2.1	·	·	·	·	·
CN1c2ccc(C3=CCCCC3)cc2[C@@H]2[C@@H](CCN2C(=O)C2CC2)[C@H]1CO	-6.1	·	·	·	·	·	·
CCCNC(=O)Nc1ccc2c(c1)C(=O)N(C)[C@@H]1CC[C@@H](CC(=O)NC3CCC3)O[C@H]1CO2	·	-7.5	·	·	·	·	·
COc1ccc(C2c3c(oc4ccc(Cl)cc4c3=O)C(=O)N2CCN2CCOCC2)cc1 (configuration not stated)	1.5	72.5*	-11.7	-12.6	-6.0	10.2	5.9
SMILES	TcdB GH inh	BioA inh-1	Yp Topo-I inh	PrP 5UTR inh	BioA inh-2	HepG2 tox 2	3T3 cytotox 5
CCOc1ccc(/C=N/n2nnnc2N)cc1OCC	0.1	0.3	-5.3	-2.4	·	·	·
COc1ccc2c3c([nH]c2c1)[C@@H](CO)N(C)CC31CN(C(=O)NC(C)C)C1	2.1	·	·	·	·	·	·
CCOC(=O)c1c(C)[n+](-c2ccc(C)cc2)c(CC)c2cc(OC)c(OC)cc12	-0.6	77.2*	1.7	·	-8.5	12.5	-2.5
CO[C@H]1CN(C)C(=O)c2cc(NC(=O)Nc3cccc(F)c3)ccc2OC[C@@H](C)N(C(=O)Nc2c(C)noc2C)C[C@@H]1C	0.0	2.4	·	·	·	·	·
C=C(C)n1c(=O)n(Cc2ccccc2C)c2ccccc21	0.8	48.2*	8.0	-6.6	-9.8	-13.7	-17.7
CCC(=O)N1CC[C@@H]2[C@H]1c1cc(-c3cccc(F)c3)ccc1N(C)[C@@H]2CO	·	89.5*	·	·	-4.1	i	-6.6[23.5 µM]
COc1ccc2nc(NC(=O)C3COc4ccccc4O3)sc2c1 (configuration not stated)	-0.4	0.7	-9.1	-93.7	·	·	·
CC(=O)c1ccc(C(=O)N2CCCC(CCC(=O)N(C)CCc3ccccn3)C2)s1 (configuration not stated)	-1.5	66.1*	2.4	-23.3	3.0	-15.0	-9.7
CC(=O)c1ccc(N2CCN(C(=O)Cc3ccccc3)CC2)c(F)c1	0.5	55.1*	5.8	-4.7	-5.2	20.3	2.1
CCN(CC)CCCNC(=O)c1cn(CC)c2ccc(S(=O)(=O)N3CCc4ccccc4C3)cc2c1=O	0.4	·	4.3	-4.9	·	·	·
CN1c2ccc(-c3ccccc3)cc2[C@@H]2[C@@H](CCN2C(=O)c2ccc3c(c2)OCO3)[C@H]1CO	-1.0	·	·	·	·	·	·
Cc1cc(C)n2nc(C(=O)Nc3cccnc3)nc2n1	·	65.4*	-1.9	-20.8	-7.3	-11.8	3.3
COc1ccc(C2c3c(-c4cc(Cl)c(C)cc4O)n[nH]c3C(=O)N2Cc2cccnc2)cc1OC (configuration not stated)	·	55.9*	-1.8	-14.6	-6.1	-10.4	-6.3
C[C@@H]1CN([C@H](C)CO)C(=O)c2cc(C#Cc3cccnc3)cnc2O[C@H]1CN(C)S(C)(=O)=O	1.0	84.2*	·	·	-2.2	i	-1.7
CCCNC(=O)c1ccc2c(=O)c(O)c(-c3ccc(F)cc3)[nH]c2c1	·	-0.9	-3.2	-3.7	·	·	·
Nc1ncnc2c1ncn2[C@@H]1O[C@H](CNCc2ccc(OCc3ccccc3)cc2)[C@@H](O)[C@H]1O	0.9	-1.9	-4.3	-16.1	·	·	·
O=C(Nc1ncc2c(n1)CC(c1ccco1)CC2=O)c1ccco1 (configuration not stated)	-12.3	53.7*	-1.4	-9.2	22.3	25.2	2.7
COC(=O)c1c(NC(=O)Cc2ccccc2)sc2c1CCN(C(C)C)C2	1.1	8.0	15.6	-1.7	·	·	·
